According to PubChem BioAssay (Tox21):
Results filed as inconclusive are left out. Where a call stands in place of a potency, no number is given. Calls of active or inactive are those of the source. Calls come from the whole dose curve; as a rule, active = well fitted activation curve with a large enough effect in the repeat runs; inconclusive = weak or mixed curves; inactive = flat fitted curve, though single readings scatter.

Assay: A CellTox Green Cytotoxicity Assay to monitor cytotoxicity in HepG2 cells - 8 hour (AID 1224890); note: nearly all actives have a fitted effect of over 45% in size
Details: CellTox Green fluorescence; series mostly up to 76.8 µM
Description: National Center for Advancing Translational Sciences [NCATS]
NIH Chemical Genomics Center [NCGC]
U.S. Environmental Protection Agency [EPA]
National Institutes of Environmental Health Sciences [NIEHS]
National Toxicology Program [NTP]
Cell-based models are critical for drug discovery. Determining the natural cytotoxic effects resulting from test compounds is an essential research activity. A CellTox Green Cytotoxicity Assay to monitor cytotoxicity in real time of continues cell culture during 40 hours of the compound treatment was used to screen Tox21 10K library compounds in HepG2 cells. CellTox Green Cytotoxicity Assay is a nonlytic, homogeneous, biofluorescent method to measure cytotoxicity in cell culture after experimental manipulation. The assay system uses a proprietary asymmetric cyanine dye that is excluded from viable cells but preferentially stains the dead cell's DNA. […] Viable cells produce no appreciable increases in fluorescence. Therefore, the fluorescence signal produced by the binding interaction with dead cell DNA is proportional to cytotoxicity.
The mixture of HepG2 cell suspension and reagents were dispensed at 600cells/6 ul/well in 1536-well tissue culture treated black solid bottom plates using a Multidrop dispenser. After the assay plates were incubated at a 37 C/5% CO2 incubator for 5 hours, 23 nL of compounds dissolved in DMSO, positive and negative controls was transferred to the assay plate by a pintool work station. The plates were incubated at 37 C for 40 hours. The fluorescence intensity were measured at 0h, 8h, 16h, 24h, 32h and 40h time points using ViewLux plate reader during compound treatment.
Potency is the fitted concentration of half-maximal effect.

| Compound | Potency | cytotoxicity increase |
| --- | --- | --- |
| Nc1cccc([N+](=O)[O-])c1 | inactive | – |
| Brc1c2ccccc2cc2ccccc12 | inactive | – |
| CC(CSC(=O)c1ccccc1)C(=O)N1C[C@@H](Sc2ccccc2)C[C@H]1C(=O)O (stereo not given in full) | – | -3.03% [at 15.8 µM] (inactive) |
| CCCCC(CC)CN1C(=O)C2C3C=CC(C3)C2C1=O (stereo not given) | inactive | – |
| CCCCC(=O)OCC(=O)[C@H]1[C@H](C)C[C@H]2[C@@H]3C[C@H](F)C4=CC(=O)C=C[C@]4(C)[C@@]3(F)[C@@H](O)C[C@@]21C | inactive | – |
| CCOC(=O)COC(=O)c1cc(Oc2ccc(C(F)(F)F)cc2Cl)ccc1[N+](=O)[O-] | inactive | – |
| Clc1ccc(Cn2c(CN3CCCC3)nc3ccccc32)cc1 | inactive | – |
| CCO[Si](CCCCl)(OCC)OCC | inactive | – |
| C[C@H](CCC(=O)O)[C@H]1CC[C@H]2[C@@H]3CC[C@@H]4C[C@H](O)CC[C@]4(C)[C@H]3C[C@H](O)[C@]12C | inactive | – |
| CN(Cc1ccc(C(C)(C)C)cc1)Cc1cccc2ccccc12 | inactive | – |
| CCCCC/C=C\C/C=C\CCCCCCCC(=O)NC(C)c1ccccc1 (stereo not given) | inactive | – |
| Cc1cccc(Nc2ccccc2)c1 | 49 µM (active) | – |
| CCC(C)(C)CC | inactive | – |
| O=C1CCC(=O)O1 | inactive | – |
| CCCCC(CC)COC(=O)CCCCCCCCC(=O)OCC(CC)CCCC (stereo not given) | inactive | – |
| CC(COCCO)OCCO (stereo not given) | inactive | – |
| COc1ccc(C(=O)c2ccc(OC)cc2O)c(O)c1 | inactive | – |
| O=[N+]([O-])c1ccc(NCCO)c(OCCO)c1 | inactive | – |
| C[C@@H](c1ncncc1F)C(O)(Cn1cncn1)c1ccc(F)cc1F (stereo not given in full) | inactive | – |
| C[C@@H]1C[C@H]2O[C@@]3(O[C@@H]2C(C)(C)O)[C@H](O)[C@@]2(C)[C@@H]4CC[C@H]5C(C)(C)[C@@H](O[C@@H]6OC[C@@H](O)[C@H](O)[C@H]6O)CC[C@@]56C[C@@]46CC[C@]2(C)[C@@H]13 | inactive | – |

| Compound | Potency | cytotoxicity increase |
| --- | --- | --- |
| CCC(C)c1cc(C(C)(C)C)c(O)c(C(C)(C)C)c1 (stereo not given) | inactive | – |
| C=CC(=O)OCCOCCOCCOCCOC(=O)C=C | inactive | – |
| O=C(O)C(S)C(S)C(=O)O (stereo not given) | inactive | – |
| CCOC(=O)NCCOc1ccc(Oc2ccccc2)cc1 | inactive | – |
| CCCCNc1ccc(C(=O)OCCOCCOCCOCCOCCOCCOCCOCCOCCOC)cc1 | inactive | – |
| CCOC(=O)C1=C[C@]2(CC)CCCN3CCc4c(n1c1ccccc41)[C@@H]32 | inactive | – |
| COc1ccc(C(=O)N2CCN(CC(=O)N3CCOCC3)CC2)cc1 | inactive | – |
| O=C1c2ccccc2S(=O)(=O)N1CCCCN1CCN(c2ncccn2)CC1 | inactive | – |
| Cc1nn(C)c(Oc2ccccc2)c1/C=N/OCc1ccc(C(=O)OC(C)(C)C)cc1 | inactive | – |
| O=C1OC(CN2CCOCC2)CN1/N=C/c1ccc([N+](=O)[O-])o1 (stereo not given) | inactive | – |
| O=C(O)c1ccc(S(=O)(=O)O)cc1C(=O)O | inactive | – |
| CN(C)c1ccc(/C=C/c2ccc([N+](=O)[O-])cc2)cc1 | – | 23.9% [at 6.97 µM] (inactive) |
| CCOCC(O)COc1ccc(NC(=O)CC[S+](C)C)cc1 (stereo not given) | inactive | – |
| O=C(CS)Nc1ccccc1 | inactive | – |
| CC(=O)c1ccc2c(c1)N(CCCN(C)C)c1ccccc1S2 | inactive | – |
| CC(C)=CCC/C(C)=C/CC/C(C)=C/CO | inactive | – |
| C/C=C/C=C/CO | inactive | – |
| Cc1cc(C(=O)O)ccc1[N+](=O)[O-] | inactive | – |
| CC[N+](C)(CC)CCOC(=O)C(O)(c1ccccc1)C1CCCCC1 (stereo not given) | inactive | – |
| Nc1ccccc1S(=O)(=O)c1ccccc1 | inactive | – |
